Several values for one entry are separate records, joined by “and”; a condition that tells them apart may be missing. Identical values can stand only once. About 2,000 (36%) of roughly 5,500 compounds were called active. Another 18% or so got no clear call; they are omitted. Rule as the data show it: active = normalized growth mostly below about 0.91 (no sharp cut-off); inconclusive = no clear call, values can overlap the other calls; inactive = mostly above about 0.92. The list shows a part of the results.
Test: chemical genetic growth profiling, strain panel (AID 1159580);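 also: tested at 20 µM; growth read once vehicle control cultures reached saturation at 30 °C; 1 = growth at the plate median or of vehicle wells; lower values mean less growth of the strain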
Conditions: S. cerevisiae deletion strains, growth OD

Measured: normalized growth

C[n+]1cc2c3c(ccc2c2ccc4cc5c(cc4c21)OCO5)OCO3
inactive: locus YJR066W, strain TOR1, stronger effect = lower value 0.931 | locus YKL009W, strain mrt4, stronger effect = lower value 0.922 | locus YKL068W, stronger effect = lower value 0.964 | locus YLR113W, strain HOG1, stronger effect = lower value 0.951 | locus YLR384C, strain iki3, stronger effect = lower value 0.97 | locus YMR231W, strain pep5, stronger effect = lower value 0.991 | locus YNL183C, strain NPR1, stronger effect = lower value 0.923 | locus YNL271C, strain bni1, stronger effect = lower value 0.92 | locus YNL298W, strain CLA4, stronger effect = lower value 0.951 | locus YNL322C, strain KRE1 (second series), stronger effect = lower value 1 | locus YNR049C, strain mso1, stronger effect = lower value 0.964 | locus YOL012C, strain htz1 0.232 | locus YOR231W, strain MKK1, stronger effect = lower value 0.96 | locus YPL256C, strain CLN2, stronger effect = lower value 0.969 | locus YPR141C, strain kar3, stronger effect = lower value 0.971
active: locus YJR043C, strain POL32, stronger effect = lower value 0.0783 | locus YJR075W, strain HOC1, stronger effect = lower value 0.0715 and 0.0688 | locus YKL085W, strain MDH1 (second series), stronger effect = lower value 0.921 | locus YKL085W, strain MDH1, stronger effect = lower value 0.921 | locus YKL160W, strain elf1, stronger effect = lower value 0.548 | locus YKL190W, strain CNB1, stronger effect = lower value 0.0545 | locus YKR001C, strain vps1, stronger effect = lower value 0.0723 | locus YKR026C, strain gcn3, stronger effect = lower value 0.843 | locus YKR091W, strain srl3, stronger effect = lower value 0.914 | locus YLL001W, strain dnm1, stronger effect = lower value 0.639 | locus YLL026W, stronger effect = lower value 0.549 | locus YLL041C, strain sdh2, stronger effect = lower value 0.778 | locus YLR027C, strain aat2, stronger effect = lower value 0.379 | locus YLR039C, strain RIC1, stronger effect = lower value 0.101 | locus YLR058C, strain SHM2, stronger effect = lower value 0.0596 | locus YLR102C, strain apc9, stronger effect = lower value 0.0679 | locus YLR221C, strain rsa3, stronger effect = lower value 0.562 | locus YLR258W, strain gsy2, stronger effect = lower value 0.502 | locus YLR262C, strain YPT6 (second series), stronger effect = lower value 0.827 | locus YLR262C, strain YPT6, stronger effect = lower value 0.123 | locus YLR268W, strain sec22, stronger effect = lower value 0.0776 | locus YLR320W, strain mms22, stronger effect = lower value 0.375 | locus YLR330W, strain CHS5, stronger effect = lower value 0.0586 | locus YLR342W, strain FKS1 (second series), stronger effect = lower value 0.0743 | locus YLR342W, strain FKS1, stronger effect = lower value 0.349 | locus YLR357W, strain rsc2, stronger effect = lower value 0.844 | locus YLR370C, strain arc18, stronger effect = lower value 0.762 | locus YLR371W, strain rom2, stronger effect = lower value 0.0708 | locus YLR418C, strain cdc73, stronger effect = lower value 0.107 | locus YML016C, strain PPZ1, stronger effect = lower value 0.0598 | locus YML032C, strain rad52, stronger effect = lower value 0.0764 | locus YML120C, strain ndi1, stronger effect = lower value 0.582 | locus YML124C, strain tub3, stronger effect = lower value 0.0684 | locus YMR058W, strain fet3, stronger effect = lower value 0.592 | locus YMR078C, strain ctf18, stronger effect = lower value 0.0819 | locus YMR125W, strain sto1, stronger effect = lower value 0.462 | locus YMR129W, stronger effect = lower value 0.779 | locus YMR205C, strain PFK2, stronger effect = lower value 0.273 | locus YMR223W, strain ubp8, stronger effect = lower value 0.077 | locus YMR307W, strain GAS1, stronger effect = lower value 0.145 and 0.0622 | locus YNL067W, strain RPL9B, stronger effect = lower value 0.0573 | locus YNL071W, strain lat1, stronger effect = lower value 0.0942 | locus YNL175C, strain NOP13, stronger effect = lower value 0.0763 | locus YNL197C, strain WHI3, stronger effect = lower value 0.0898 | locus YNL209W, strain ssb2, stronger effect = lower value 0.623 | locus YNL224C, strain SQS1, stronger effect = lower value 0.0906 | locus YNL233W, strain BNI4, stronger effect = lower value 0.0657 | locus YNL248C, strain rpa49, stronger effect = lower value 0.688 | locus YNL250W, strain rad50, stronger effect = lower value 0.839 | locus YNL307C, strain MCK1, stronger effect = lower value 0.0755 | locus YNL322C, strain KRE1, stronger effect = lower value 0.0622 | locus YNR052C, strain pop2, stronger effect = lower value 0.085 | locus YOL006C, strain TOP1, stronger effect = lower value 0.135 | locus YOL147C, strain pex11, stronger effect = lower value 0.0667 | locus YOR001W, strain rrp6, stronger effect = lower value 0.823 | locus YOR061W, strain CKA2, stronger effect = lower value 0.0586 | locus YOR069W, strain VPS5, stronger effect = lower value 0.0593 | locus YOR070C, strain gyp1, stronger effect = lower value 0.413 | locus YOR080W, strain dia2, stronger effect = lower value 0.825 | locus YOR083W, strain WHI5 (second series), stronger effect = lower value 0.0851 | locus YOR083W, strain WHI5, stronger effect = lower value 0.475 | locus YOR106W, strain vam3, stronger effect = lower value 0.315 | locus YOR136W, strain idh2, stronger effect = lower value 0.0832 | locus YOR144C, strain elg1, stronger effect = lower value 0.0651 | locus YOR184W, strain ser1, stronger effect = lower value 0.0766 | locus YOR265W, strain rbl2, stronger effect = lower value 0.5 | locus YOR270C, strain vph1, stronger effect = lower value 0.38 | locus YOR290C, strain snf2, stronger effect = lower value 0.412 | locus YOR316C, strain cot1, stronger effect = lower value 0.0661 | locus YPL051W, strain arl3, stronger effect = lower value 0.512 | locus YPL055C, strain LGE1, stronger effect = lower value 0.0742 and 0.092 | locus YPL078C, strain atp4, stronger effect = lower value 0.538 | locus YPL106C, strain sse1, stronger effect = lower value 0.741 | locus YPL240C, strain hsp82, stronger effect = lower value 0.58 | locus YPR119W, strain clb2, stronger effect = lower value 0.07 | locus YPR163C, strain tif3, stronger effect = lower value 0.0761 | locus YPR167C, strain met16, stronger effect = lower value 0.0704 | strain wtn01, stronger effect = lower value 0.067
